Molecules are shown by their SMILES. Values joined by “and” are separate entries in the source; they are usually repeats but may differ in a detail not shown here. Equal entries are not always repeated. Inconclusive results are not listed. Unmarked numbers belong to inactive results. Active and inactive are the calls of the source. Calls follow the shape of the dose curve; as a rule, active = well fitted curve in the direction sought with a large enough effect; inconclusive = small, poorly fitted or top-dose-only effect, or another doubt; inactive = no such curve, though single readings can be large; an effect the other way counts as inactive or inconclusive.

A short description of test [1]: Viability qHTS for spleen associated tyrosine kinase inhibitor (SYKi) drug resistant MV4-11 cells (AID 1963824). Also: nearly all actives have a fitted effect of over 35% in size. The gist of the method:
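SYK-inhibitor-resistant MV4-11 AML cells were seeded at 500 per well onto compound and cultured 72 hours (37 °C, 5% CO2). CellTiter-Glo was then added, and after 10 min at room temperature, luminescence gave viability.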
(qHTS replaces the single test concentration by a dilution series.)

Test [2] in a line: Cellular viability qHTS for adrenocortical cancer (ACC) cell line SW-13 (AID 1963989). Also: nearly all actives have a fitted effect of over 65% in size.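 As to activity (max response): cells grown in serum-free medium with ITS supplement; % is scaled to controls: 0 for no effect and ±100 for the full control effect.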 To be noted: SW-13 ACC cells viability, CellTiter-Glo, 48 h; activity (max response): active compounds read low. Put shortly: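 Viability was read as CellTiter-Glo luminescence after 48 h compound treatment (up to 46 uM final) of SW-13 cells grown serum-free; titration curves were fit with a four-parameter logistic model to give IC50 and efficacy.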

Test [3] is described as follows: Cellular viability qHTS for adrenocortical cancer (ACC) cell line NCI-H295R (AID 1963990). Also: nearly all actives have a fitted effect of over 60% in size. The gist of the method:
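CellTiter-Glo ATP luminescence, read 48 h after compound addition, measured viability of NCI-H295R adrenocortical cells grown serum-free with ITS. Final concentrations spanned up to 46 uM. Data normalized to DMSO and doxorubicin, fitted for IC50 and maximal response.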
Potency is read from the fitted curve at half-maximal effect.

As for `COc1ccc2nc(SCc3ncc(C)c(OC)c3C)[nH]c2c1`, the Potency result in test [1] is “inactive”. In addition, in test [2], the activity (max response) was 3.67%.
Take `CC1(C)O[C@@H]2C[C@H]3[C@@H]4C[C@H](F)C5=CC(=O)C=C[C@]5(C)[C@H]4[C@@H](O)C[C@]3(C)[C@]2(C(=O)CO)O1`: in test [1], the Potency was 18.6 µM (active). For the same compound, the activity (max response) in test [2] is -3.16% and 0.473%. Moreover, the Potency result in test [3] is “inactive”.
Regarding `CO[C@H]1/C=C/O[C@@]2(C)Oc3c(C)c(O)c4c(O)c(c(/C=N/N5CCN(C)CC5)c(O)c4c3C2=O)NC(=O)/C(C)=C\C=C\[C@H](C)[C@H](O)[C@@H](C)[C@@H](O)[C@@H](C)[C@H](OC(C)=O)[C@@H]1C`, the Potency in test [1] is 18.6 µM (active). For the same compound, in test [2], the activity (max response) was -27.5%.
As for `Brc1c(NC2=NCCN2)ccc2nccnc12`, the Potency entry in test [1] and in test [3] was “inactive” in each case. Moreover, in test [2], the activity (max response) was -5.06%.
As for `CC(=O)OCC1=C(C(=O)O)N2C(=O)[C@@H](NC(=O)CSc3ccncc3)[C@H]2SC1`, in test [1], the Potency result was “inactive”. In addition, the activity (max response) in test [2] is 10.5%.
The corresponding values for `Cc1cc(-c2cnn3c(NCC4CC(C)(O)C4)cc(Oc4cccnc4)nc23)ccc1C(=O)NC1CC1` (configuration not stated) are 0.118 µM (active) and -6.44%.
On to `CCOC(=O)[C@@](C)(N)Cc1ccc(O)c(O)c1`, for which the Potency entry in test [1] and in test [3] was “inactive” each time. Further, the activity (max response) in test [2] is -4.97%.
With `C=C[C@H]1CN2CCC1C[C@@H]2C(O)c1ccnc2ccc(OC)cc12` (some centres not stated), the Potency in test [1] is 14.8 µM (active). Moreover, in test [2], the activity (max response) was 3.34%.
In the case of `Oc1cccc(-c2c3nc(c(-c4cccc(O)c4)c4ccc([nH]4)c(-c4cccc(O)c4)c4nc(c(-c5cccc(O)c5)c5ccc2[nH]5)CC4)C=C3)c1`, the values for the Potency in test [1] and in test [2] were 18.8 µM (active) and 6.51 µM (active), respectively.
In the case of `CNC(=O)CCc1cc(-c2ccc(-c3ccc(C(F)(F)F)cc3)cc2)n(-c2ccc(N3CCNCC3)cc2)n1`, the Potency is 2.09 µM (active) in test [1], 3.98 µM (active) in test [2] and 7.08 µM (active) in test [3].
For the compound `COc1ccc(S(=O)(=O)N2c3ccc(Cl)cc3[C@@](O)(c3ccccc3Cl)[C@H]2C(=O)N2CCC[C@@H]2C(N)=O)cc1OC`, the Potency in test [1] is 16.8 µM (active). The activity (max response) in test [2] is -24.3%.
On to `CO[C@H]1/C=C/O[C@@]2(C)Oc3c(C)c(O)c4c(O)c(c5c(nc6cc(C)ccn65)c4c3C2=O)NC(=O)/C(C)=C\C=C\[C@H](C)[C@H](O)[C@@H](C)[C@@H](O)[C@@H](C)[C@H](OC(C)=O)[C@@H]1C`, for which the Potency in test [1] is 14.8 µM (active); in test [2] it was 25.1 µM (active).
Take `Cc1cc(C)c2c(c1)[C@@H](N(Cc1cc(C(F)(F)F)cc(C(F)(F)F)c1)c1nnn(C)n1)CCCN2CC1CCC(C(=O)O)CC1` (some centres not stated): in test [1], the Potency was 18.6 µM (active). In test [2], the activity (max response) was -23.9%.
With `C=CCCCCCCCCC(=O)O`, the Potency result in test [1] and in test [3] was “inactive” each time. In addition, the activity (max response) in test [2] is 9.7%.
`CCOC(=O)NNc1ccc(N(CC)CC(C)O)nn1` (configuration not stated): the Potency entry in test [1] and in test [3] was “inactive” in each case. Moreover, the activity (max response) in test [2] is -8.2%.
With `CCCC[C@@H](C=O)NC(=O)[C@H](CC(C)C)NC(=O)OCc1ccccc1`, the Potency in test [1] is 18.6 µM (active). Further, the activity (max response) in test [2] was -4.14%.
For the compound `Cc1ncc(NC(=O)c2cccc(C(F)(F)F)c2)cc1-c1cnc(OC2CCOCC2)c(N2CCOCC2)c1`, the Potency was 5.9 µM (active) in test [1] and 22.4 µM (active) in test [2].
Turning to `C=C1C(=O)OC2/C=C(/C)CC/C=C(/C)CCC12` (configuration not stated), the Potency in test [1] is 5.25 µM (active). Also, in test [2], the activity (max response) is -9.66%.
In the case of `COc1cc(S(C)(=O)=O)ccc1Nc1nc2ccc(-c3ccc(NC(=O)[C@H](C)c4ccc(F)cc4)cc3)cn2n1`, the Potency in test [1] was 0.468 µM (active). The activity (max response) in test [2] is -19.6%.
Turning to `Cc1ccc(NC(=O)c2ccc3c(c2)OCCO3)cc1NC(=O)c1ccc2nc(OCCN3CCCC3)ccc2c1`, the Potency in test [1] was 0.0229 µM (active); in test [2], 0.802 µM (active).
Turning to `CCN(CC)CCOC(=O)C(Cc1cccc2ccccc12)CC1CCCO1` (configuration not stated), the Potency entry in test [1] was “inactive”. Besides, the activity (max response) in test [2] is -10.7%.
As to `O=c1cc(N2CCOCC2)oc2c(-c3ccc4c(c3)OCCO4)csc12`, the results for the Potency in test [1] and in test [2] were 0.59 µM (active) and 11.2 µM (active), respectively.
For the compound `CC(Nc1ncnc2nc[nH]c12)c1cc2cccc(Cl)c2c(=O)n1-c1ccccc1` (configuration not stated), the Potency in test [1] is 2.59 µM (active). Moreover, the activity (max response) in test [2] is -2.7%.
The corresponding values for `CCCCOc1nc(N)c2c(n1)N(Cc1cccc(CN3CCCC3)c1)CC(=O)N2` are 23.5 µM (active) and -4.22%.
The like results for `CCOC(=O)[C@H]1O[C@@H]1C(=O)N[C@@H](CC(C)C)C(=O)NCCC(C)C` were, in that order, 5.9 µM (active) and -2.38%.
In the case of `CCCCCCCCCCCCCCCC[N+](C)(C)CC`, the Potency in test [1] was 0.668 µM (active); in test [2], 5.17 µM (active); in test [3], 7.31 µM (active).
Regarding `C[C@@H](C1=C(CCN(C)C)Cc2ccccc21)c1ccccn1`, the Potency entry in test [1] and in test [3] was “inactive” each time. In addition, the activity (max response) in test [2] is -0.59%.

The record behind these values is PubChem BioAssay (NCATS).
